Results on 14 compounds are retold here after PubChem BioAssay.

Activity calls are given as the source filed them.

One test concerns the target Albumin (Bos taurus) (UniProt P02769). As to the kind of experiment: compounds binding labelled BSA control protein – biochemical, small-molecule microarray, Alexa647 label, 635/667 nm fluorescence, artefact control for SMM control protein annotation, profiling panel (AID 1118).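 Also: score merges 667 nm emission intensity and signal-to-noise per printed compound spot.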 As to conditions: BSA-A647 binding, fluorescence 635 nm, higher = more signal.
Test [1] in a line: probe aXIP binding to arrayed compounds – biochemical, NeuroSMM set, 635/667 nm fluorescence, primary screen (AID 1119).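 Also: probe is the protein aXip251-270 applied at 1 µg/mL to compound-printed slides; binding of probe to printed compounds measured as 667 nm fluorescence plus signal to noise.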 As to conditions: small-molecule microarray, higher = more signal, called active from +8 up or from −8 down.
Test [2] is described as follows: probe aNOTCH3 binding on compound microarray – biochemical, small-molecule microarray, 635/667 nm fluorescence, primary screen (AID 1120).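 Also: probe is a biotin-tagged antibody raised against NOTCH3 rather than NOTCH3 protein; score merges spot fluorescence near 667 nm with spot signal to noise.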 The note with it: higher = more signal.
A short description of test [3]: probe aNOTCH2 binding on compound microarray – biochemical, small-molecule microarray, 635/667 nm fluorescence, primary screen (AID 1121).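 Also: score merges feature fluorescence read at 667 nm with its signal to noise.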 The note with it: higher = more signal.
Test [4] concerns the target Carbonic anhydrase 2 (Homo sapiens) (UniProt P00918). As to the kind of experiment: compounds binding carbonic anhydrase 2 – biochemical, small-molecule microarray, Alexa647-labelled CAII, profiling panel (AID 1122). The note with it: CAII-A647 binding fluorescence, higher = more signal.
Test [5] can be described thus: COS7 lysate on small-molecule microarray, probe aHis, 635 nm (AID 1123).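 Also: z-score combines 667nm fluorescence intensity with signal-to-noise per printed compound spot.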 The note with it: COS7 cell lysate, fluorescence, higher = more signal.
The nature of test [6]: probe aLAP1 signal on lysate-treated microarray – cell lysate, small-molecule microarray, COS7 lysate, primary screen (AID 1124).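 Also: lysate comes from COS7 cells expressing LAP1 and is applied at 0.3 µg/mL; score merges spot fluorescence near 667 nm with signal-to-noise over triplicate slides.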 As to conditions: probe aLAP1, fluorescence, higher = more signal.
A further test concerns Sam68 (KHDRBS1). As to the kind of experiment: compounds binding KHDRBS1 protein – biochemical, small-molecule microarray, 635 nm fluorescence, primary screen (AID 1125).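 Also: score merges 667 nm channel intensity with signal to noise over triplicate slides.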 As to conditions: higher = more signal.
Test [7] concerns Chordin-like protein 2 (CHRDL2). As to the kind of experiment: compounds binding chordin-like 2 – biochemical, small-molecule microarray, 635 nm fluorescence, primary screen (AID 1126).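 Also: printed compound slides probed with Chrdl2 protein at 4 µg/mL for 1 h at 4 C; score merges 667 nm emission intensity with signal to noise over three replicate slides.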 The note with it: fluorescence 635 nm, higher = more signal.
For test [8], the target named is Concanavalin-A (Canavalia ensiformis) (UniProt P02866). Kind of test: compounds binding concanavalin A lectin – biochemical, small-molecule microarray, Alexa647 label, 635 nm, artefact control for SMM control protein annotation, primary screen (AID 1127).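 Also: z combines 667 nm emission intensity with signal-to-noise across three replicate slides.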 The note with it: ConA-A647 binding fluorescence, higher = more signal.
Concanavalin-A (Canavalia ensiformis), sequence (P02866 whole entry, looked up): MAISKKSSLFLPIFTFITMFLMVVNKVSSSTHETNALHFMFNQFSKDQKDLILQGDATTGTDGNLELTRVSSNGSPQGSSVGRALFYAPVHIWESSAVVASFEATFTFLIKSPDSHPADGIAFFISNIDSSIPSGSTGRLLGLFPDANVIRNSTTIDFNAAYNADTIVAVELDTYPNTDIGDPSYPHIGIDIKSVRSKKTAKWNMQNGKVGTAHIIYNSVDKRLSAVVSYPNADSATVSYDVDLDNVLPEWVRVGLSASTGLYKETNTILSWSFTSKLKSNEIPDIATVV

Albumin (Bos taurus), sequence (P02769 whole entry, looked up): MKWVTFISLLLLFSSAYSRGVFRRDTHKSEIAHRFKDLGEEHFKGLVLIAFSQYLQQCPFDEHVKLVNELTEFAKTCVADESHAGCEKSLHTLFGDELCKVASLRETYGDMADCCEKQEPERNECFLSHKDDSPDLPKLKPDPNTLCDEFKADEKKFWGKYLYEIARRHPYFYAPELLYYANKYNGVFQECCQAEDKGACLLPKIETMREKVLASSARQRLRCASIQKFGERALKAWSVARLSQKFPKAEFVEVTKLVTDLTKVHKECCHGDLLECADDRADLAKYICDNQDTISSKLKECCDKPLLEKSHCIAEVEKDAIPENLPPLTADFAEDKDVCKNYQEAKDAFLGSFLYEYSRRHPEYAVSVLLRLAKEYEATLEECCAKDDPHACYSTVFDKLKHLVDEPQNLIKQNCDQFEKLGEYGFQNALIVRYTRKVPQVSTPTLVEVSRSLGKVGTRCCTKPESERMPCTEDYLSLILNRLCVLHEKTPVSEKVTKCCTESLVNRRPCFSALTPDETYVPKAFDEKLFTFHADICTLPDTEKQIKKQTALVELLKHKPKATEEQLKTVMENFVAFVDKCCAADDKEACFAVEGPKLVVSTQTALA

`CC(C)CNC(=O)[C@@H]1c2ccccc2C(=O)N(C(C)C)[C@H]1c1ccc(CO)cc1`: the composite z-score was 0.121 with Albumin (Bos taurus); -0.153 in [2]; -0.0454 in [3]; 0.757 in test [4]; 0.435 in test [5]; 1.25 in test [6]. For the same compound, the composite z-score with Sam68 (KHDRBS1) is -0.463; in [7], 0.0021; in [8] it was -1.56. Besides, the composite Z-score in [1] was 0.337 (inactive).
On to `CCCCCCc1nc(-c2ccc(OC)nc2)cc2c1[Si](C(C)C)(C(C)C)OC2`, for which the composite z-score in the test with Albumin (Bos taurus) was -0.361; in [2], -0.0858; in test [3] it was -0.104; in test [4], 0.445; in [5], -0.689; in [6], -0.293. In addition, the values for the composite z-score (with Sam68 (KHDRBS1); in test [7]; in test [8]) were -0.299, -0.0659 and 0.502, respectively. Besides, the composite Z-score in test [1] is 0.582 (inactive).
For `C=CCC(OC(C)=O)[C@@H]1[C@@H](N(Cc2ccc(-c3cccc(C(F)(F)F)c3)o2)C(=O)Cc2ccc(OC)cc2)c2cc(OCCCO)ccc2N1C(=O)c1ccc2ccccc2n1` (stereo not given in full), the composite z-score was -0.739 with Albumin (Bos taurus); -0.0311 in test [2]; -0.0956 in test [3]; -0.165 in [4]; 0.516 in [5]; -0.136 in [6]. The composite z-score with Sam68 (KHDRBS1) is -1.29; in [7] it was 0.763; in test [8] it was -0.388. The composite Z-score in [1] is -0.117 (inactive).
On to `C=CC[C@@]12N=C(c3ccc(OCCCO)cc3)O[C@@H]1c1ccccc1N(Cc1ccccc1)C2=O`, for which the composite z-score was found to be 0.0349 with Albumin (Bos taurus); 0.405 in test [2]; 0.14 in [3]; 0.463 in test [4]; 3.15 in test [5]; 0.532 in test [6]. The values for the composite z-score (in the test on Sam68 (KHDRBS1); in [7]; in test [8]) were 1.3, 1.43 and 1.02, respectively. The composite Z-score in test [1] is 0.407 (inactive).
Consider `CO[C@H]1O[C@H](CO)[C@@H](OC(=O)Nc2ccccc2)[C@@H]2OC(=O)[C@H](Cc3ccccc3)C/C=C/C[C@@H](Cc3ccccc3)C(=O)O[C@@H]12`, for which the composite z-score worked out at 0.548 with Albumin (Bos taurus); 0.177 in [2]; 0.371 in test [3]; 0.559 in [4]; 1.28 in [5]; 0.597 in test [6]. The results for the composite z-score (in the test on Sam68 (KHDRBS1); in test [7]; in [8]) were 0.921, 0.152 and 0.628, respectively. The composite Z-score in test [1] was 1.96 (inactive).
As to `O=C1OCCC/C=C\[C@H]2OC34C=CCN(Cc5ccccc5)C(=O)[C@H]3N(CCCCCO)C(=O)[C@@H]4C12` (stereo not given in full), the composite z-score with Albumin (Bos taurus) is 0.499; in test [2] it was -0.366; in test [3] it was -0.112; in test [4], 0.861; in test [5], 3.41; in test [6] it was 1.65. Besides, the composite z-score was -0.904 in the test on Sam68 (KHDRBS1), -0.906 in test [7] and -1.64 in [8]. In addition, the composite Z-score in test [1] is -0.615 (inactive).
On to `COC(=O)[C@]1(CO)N=C(c2ccc(OCCCO)cc2)O[C@@H]1c1ccccc1CN=[N+]=[N-]`, for which the composite z-score with Albumin (Bos taurus) is -0.421; in test [2], -0.122; in test [3], -0.127; in [4], 0.7; in test [5], 1.25; in test [6] it was 0.0153. The composite z-score in the test with Sam68 (KHDRBS1) was found to be 0.363; in [7] it was 0.265; in test [8] it was 0.257. Moreover, the composite Z-score in test [1] is 0.277 (inactive).
Take `COC(=O)[C@@]1(Cc2ccccc2)[C@@H]2[C@@H](CC(=O)[C@H]2CC(=O)C(=O)N(C)C)CN1C(=O)c1ccccc1`: the composite z-score was 0.579 with Albumin (Bos taurus); -0.0288 in [2]; -0.0928 in test [3]; 0.838 in test [4]; 2.87 in test [5]; 0.712 in test [6]. For the same compound, the figures for the composite z-score (with Sam68 (KHDRBS1); in test [7]; in test [8]) were -0.125, -0.641 and 0.596, respectively. Moreover, the composite Z-score in [1] was -0.077 (inactive).
Take `CN(C)CCCNC(=O)[C@@]1(Cc2ccccc2I)c2ccccc2C(=O)N(Cc2ccccc2)[C@H]1c1ccc(CO)cc1`: the composite z-score in the test with Albumin (Bos taurus) is -0.6; in test [2] it was -0.467; in test [3], -0.247; in test [4] it was 0.362; in test [5] it was 3.21; in [6], 1.41. For the same compound, the values for the composite z-score (with Sam68 (KHDRBS1); in test [7]; in test [8]) were 1.3, 0.613 and 1.09, respectively. For the same compound, the composite Z-score in test [1] is -0.307 (inactive).
Take `COC(=O)[C@@H]1N=C(c2ccc(OCCCO)cc2)O[C@@H]1c1ccccc1CN=[N+]=[N-]`: the composite z-score with Albumin (Bos taurus) is 0.273; in test [2] it was 0.181; in test [3], -0.0162; in test [4], 0.552; in test [5] it was 1.18; in test [6], -0.0169. In addition, the composite z-score was 0.513 with Sam68 (KHDRBS1), -0.689 in test [7] and 0.116 in test [8]. For the same compound, the composite Z-score in test [1] was 0.443 (inactive).
For the compound `CO[C@H]1O[C@H](CO)[C@@H](OC(=O)Nc2ccc(C(F)(F)F)cc2)[C@H](OC(=O)Nc2ccccc2-c2ccccc2)[C@@H]1OC(=O)Nc1ccccc1-c1ccccc1`, the composite z-score was 0.816 with Albumin (Bos taurus); 0.387 in test [2]; -0.0496 in [3]; 0.647 in test [4]; 2.21 in test [5]; 0.818 in test [6]. The composite z-score in the test on Sam68 (KHDRBS1) was 1.29; in test [7] it was 0.102; in test [8], 1.15. In addition, in test [1], the composite Z-score is 0.0336 (inactive).
In the case of `COc1ccccc1CN1C(=O)c2ccccc2[C@](Cc2ccccc2I)(C(=O)NCCCN(C)C)[C@@H]1c1ccc(CO)cc1`, the composite z-score with Albumin (Bos taurus) was 0.0893; in test [2], -0.243; in [3] it was -0.181; in test [4], 0.475; in [5], 1.86; in test [6], 2.08. For the same compound, the composite z-score in the test on Sam68 (KHDRBS1) stood at 1.3; in [7], 0.176; in test [8], 1.11. For the same compound, the composite Z-score in [1] is -0.105 (inactive).
As for `CCCC=C(CCC)[C@@H](NC(=O)c1ccco1)c1ccc(C(=O)OC)cc1`, the composite z-score was 0.779 with Albumin (Bos taurus); 0.281 in test [2]; -0.0222 in test [3]; 0.669 in test [4]; 2.72 in [5]; 0.0767 in test [6]. In addition, the results for the composite z-score (with Sam68 (KHDRBS1); in [7]; in test [8]) were 1.31, -0.618 and 0.939, respectively. In addition, the composite Z-score in test [1] was -0.0549 (inactive).
Turning to `COc1ccc([Si](C)(C)[C@H]2[C@H](CCO)O[C@@]3(C(=O)N(Cc4ccc(N5CCOC5=O)cc4)c4ccccc43)[C@@H]2C)cc1`, the composite z-score is 0.243 in the test with Albumin (Bos taurus); -0.0697 in test [2]; -0.1 in test [3]; 0.417 in [4]; 1.5 in test [5]; 0.171 in [6]. The composite z-score with Sam68 (KHDRBS1) is 0.968; in [7] it was -0.07; in test [8] it was 1.11. The composite Z-score in test [1] is -0.392 (inactive).
